The results in this text go back to PubChem BioAssay (NCI).

Among the test systems are NCI-H23 lung; NCI-H322M lung; HOP-62 NSCLC; HOP-92 NSCLC; NCI-H522 lung; 786-0 renal; COLO 205 colon; DU-145 prostate; K-562 leukemia; MALME-3M melanoma; MDA-MB-231 breast; RXF 393 renal; SF-268 CNS; SF-295 CNS; SF-539 CNS; UACC-257 melanoma; M14 melanoma; HCT-15 colon; A549/ATCC NSCLC.
Common to all, as to test: NCI-60 one-dose screen, 48 h (100 = growth as untreated, 0 = no growth, -100 = all killed)
Common to all, as to conditions: 10 µM unless noted

The structures appear in SMILES notation. About 83,000 compounds went through this panel and 20% of them were active in at least one assay; those are over-represented in the sample as a whole.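 Assay: single dose, 48 h. Readout: percent growth (0 = no net growth; negative = cell death). Active: <10.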 A number with no mark means an inactive call. Active and inactive are the calls of the source.

As for `O=C(Nc1ccc(Cl)cc1F)c1cc(I)ccc1O`, the growth in the test with NCI-H23 lung was 12.1%; with NCI-H322M lung it was 17.8%; in the test with HOP-62 NSCLC, 21.9%; in the test on HOP-92 NSCLC, -24.6% (active); in the test on NCI-H522 lung, -9.32% (active); with 786-0 renal it was 77.2%. In addition, the growth in the test with COLO 205 colon is 106%; in the test with DU-145 prostate it was 31.9%; in the test on K-562 leukemia, 14.9%; in the test with MALME-3M melanoma, -1.76% (active); in the test with MDA-MB-231 breast, 52.8%; in the test with RXF 393 renal it was 14.8%. The growth in the test on SF-268 CNS is 17.1%; in the test with SF-295 CNS it was 48.4%; in the test on SF-539 CNS, 16.4%; with UACC-257 melanoma, 21.9%; with M14 melanoma it was 27.9%; in the test with HCT-15 colon, 25.4%.
With `COc1ccc(-c2cn[nH]c2-c2ccc(OC)c(O)c2)cc1`, the growth with NCI-H23 lung is 92.8%; in the test on NCI-H322M lung, 98.6%; with HOP-62 NSCLC, 66.4%; in the test on HOP-92 NSCLC, 61.5%; in the test on NCI-H522 lung it was 45.6%; in the test with A549/ATCC NSCLC, 76%. Also, the growth with 786-0 renal was 92.5%; in the test on COLO 205 colon, 116%; in the test with DU-145 prostate, 96.9%; with MALME-3M melanoma, 98.6%; in the test with MDA-MB-231 breast, 68.4%; in the test on SF-268 CNS, 77.9%. Moreover, the growth in the test with SF-295 CNS was 81.7%; in the test with SF-539 CNS, 76.9%; in the test on UACC-257 melanoma, 92.3%; in the test with M14 melanoma, 64.2%; in the test on HCT-15 colon, 50%.
Regarding `COc1ccc(C(=O)Nc2ccc3nc(N4CCCCC4)cc(C)c3c2)cc1OC`, the growth was 96.8% with NCI-H23 lung; 117% with NCI-H322M lung; 115% in the test with HOP-62 NSCLC; 40.8% in the test with HOP-92 NSCLC; 98.3% in the test on NCI-H522 lung; 85.2% in the test with A549/ATCC NSCLC. Also, the growth is 85.4% with 786-0 renal; 95.9% in the test with COLO 205 colon; 83.9% with DU-145 prostate; -18.6% (active) in the test with K-562 leukemia; 64.8% in the test with MALME-3M melanoma; 48.3% in the test with MDA-MB-231 breast. For the same compound, the growth with RXF 393 renal is 92.3%; in the test on SF-268 CNS, 89.5%; in the test with SF-295 CNS it was 48.6%; in the test with SF-539 CNS, 82.2%; in the test with UACC-257 melanoma, 102%; in the test on M14 melanoma, 83.9%. Further, in the test with HCT-15 colon, the growth was 31.6%.
Consider `Nc1ccc(-n2c(=O)oc3ccc(Cl)cc3c2=O)c(Cl)c1`, for which the growth in the test with NCI-H23 lung was -4.26% (active); with NCI-H322M lung, -2.46% (active); in the test on HOP-62 NSCLC, -6.88% (active); with HOP-92 NSCLC, -13.1% (active); in the test with A549/ATCC NSCLC, 6.26% (active); in the test with 786-0 renal, -33.5% (active). Also, the growth with COLO 205 colon is -27.4% (active); in the test on DU-145 prostate it was 9.79% (active); with K-562 leukemia it was 7.44% (active); in the test on MALME-3M melanoma it was -29.6% (active); in the test on MDA-MB-231 breast it was -25.6% (active); in the test with RXF 393 renal, -6.99% (active). Also, the growth in the test on SF-268 CNS was 3.88% (active); in the test on SF-295 CNS, -58% (active); in the test on SF-539 CNS it was -5.36% (active); in the test on UACC-257 melanoma, -21.1% (active); with M14 melanoma, -11.2% (active); in the test with HCT-15 colon, 1.16% (active).
Regarding `CCCCCCC(O)(c1ccc(F)cc1)C(CN1CCOCC1)c1ccccc1` (configuration not stated), the growth with NCI-H23 lung is 25.4%; in the test on NCI-H322M lung, 74.7%; in the test on HOP-62 NSCLC it was 56.9%; in the test with HOP-92 NSCLC it was -16.1% (active); with 786-0 renal it was 44.9%; with COLO 205 colon, -21.7% (active). Further, the growth was 51.7% in the test with DU-145 prostate; 12.9% in the test on K-562 leukemia; 24.5% in the test on MALME-3M melanoma; 26.2% with MDA-MB-231 breast; 20.6% in the test on RXF 393 renal; 47.4% with SF-268 CNS. The growth with SF-295 CNS is -21.5% (active); in the test on SF-539 CNS, 79.1%; in the test on UACC-257 melanoma it was 57.2%; with M14 melanoma, 35.5%; with HCT-15 colon, 28.1%.
In the case of `COc1ccc(OC)c(/C=C/C(=O)c2c(C)nc3ccccc3c2/C=C/c2ccccc2)c1`, the growth was 58.8% in the test with NCI-H23 lung; 78.5% with NCI-H322M lung; 90.7% in the test on HOP-62 NSCLC; 48.5% with HOP-92 NSCLC; 23.7% with NCI-H522 lung; 55.8% in the test with A549/ATCC NSCLC. The growth in the test on 786-0 renal was 89.2%; with COLO 205 colon it was 86.4%; in the test on DU-145 prostate, 54.2%; in the test with K-562 leukemia, 17%; in the test with MALME-3M melanoma, 103%; in the test with MDA-MB-231 breast, 51.9%. In addition, the growth with RXF 393 renal is 69.6%; with SF-268 CNS, 73.7%; in the test on SF-295 CNS, 76%; in the test with SF-539 CNS it was 99.6%; in the test on UACC-257 melanoma it was 72%; in the test with M14 melanoma, 81.5%. Moreover, the growth in the test with HCT-15 colon is 37.6%.
In the case of `CCOc1cccc(/C=N\Nc2nc(=O)cc(C(=O)OC)s2)c1O`, the growth in the test on NCI-H23 lung is 85.7%; in the test with NCI-H322M lung, 54.2%; in the test with HOP-62 NSCLC it was 85.6%; with HOP-92 NSCLC it was 60.1%; in the test with A549/ATCC NSCLC it was 63.1%; in the test with 786-0 renal it was 83.9%. Moreover, the growth was 91.6% with COLO 205 colon; 103% in the test with DU-145 prostate; 50.8% in the test on K-562 leukemia; 66.8% with MALME-3M melanoma; 78.7% in the test on MDA-MB-231 breast; 97% in the test on RXF 393 renal. In addition, the growth in the test with SF-268 CNS was 76%; in the test on SF-295 CNS it was 57.5%; in the test with SF-539 CNS, 82.6%; in the test with UACC-257 melanoma, 78.2%; in the test on M14 melanoma, 63.7%; in the test with HCT-15 colon, 45.6%.
Take `CCOC(=O)c1cc2c(n1Cc1cc(OC)c(OC)c(OC)c1)-c1oncc1CCC2`: the growth in the test with NCI-H23 lung is 21.5%; with NCI-H322M lung, 50.7%; with HOP-62 NSCLC it was 39.8%; in the test on HOP-92 NSCLC, 129%; in the test with NCI-H522 lung it was 5.14% (active); with 786-0 renal, 39.5%. Also, the growth in the test with COLO 205 colon is -39.9% (active); with DU-145 prostate it was 13%; in the test on K-562 leukemia, 6.98% (active); in the test on MALME-3M melanoma, 43.9%; in the test on MDA-MB-231 breast, 12.3%; with RXF 393 renal it was 26.9%. For the same compound, the growth in the test with SF-268 CNS was 46.1%; with SF-539 CNS, -7.45% (active); in the test on UACC-257 melanoma, 70.7%; in the test with M14 melanoma, 18%; in the test with HCT-15 colon, 16.9%.
For the compound `Nc1ccccc1-c1ccc(-c2ccc(Cl)cc2)c2c1[nH]c1ccccc12`, the growth in the test with NCI-H23 lung was 77%; in the test on NCI-H322M lung, 64%; in the test with HOP-62 NSCLC it was 79.5%; with HOP-92 NSCLC, 7.99% (active); in the test on NCI-H522 lung, 73.5%; with A549/ATCC NSCLC, 67.9%. In addition, the growth was 76.5% in the test with 786-0 renal; 78.5% in the test on COLO 205 colon; 75.9% in the test with DU-145 prostate; 58.9% in the test on K-562 leukemia; 90.2% in the test with MALME-3M melanoma; 62.2% in the test with MDA-MB-231 breast. Besides, the growth is 53.4% with RXF 393 renal; 64.8% in the test with SF-268 CNS; 88.2% in the test with SF-295 CNS; 86.3% with SF-539 CNS; 81% with UACC-257 melanoma; 49.3% in the test with M14 melanoma. In addition, the growth in the test on HCT-15 colon was 73.2%.
